PrP 5UTR inh = inhibition of PrP 5' UTR reporter expression | cell-based PrP 5' UTR mRNA reporter, plate reader | inhibition, % (no concentration beside the values) | actives 0.35% (n = 340,000) | AID 488862, 2010; in the data active means inhibition above about 52%; further: 0 = median of the neutral control wells
Mtb FBA inh = Mtb FBA enzyme inhibitors, primary screen, biochemical, fluorescence, strain H37Rv; purified M. tuberculosis FBA, fluorescence read-out; inhibition, % at 1 µM; actives 2.3% (n = 360,000); in the data active means inhibition above about 27%;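 further: 0% = vehicle and 100% = reference inhibitor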
Target sequence (P9WQA3 whole entry, looked up): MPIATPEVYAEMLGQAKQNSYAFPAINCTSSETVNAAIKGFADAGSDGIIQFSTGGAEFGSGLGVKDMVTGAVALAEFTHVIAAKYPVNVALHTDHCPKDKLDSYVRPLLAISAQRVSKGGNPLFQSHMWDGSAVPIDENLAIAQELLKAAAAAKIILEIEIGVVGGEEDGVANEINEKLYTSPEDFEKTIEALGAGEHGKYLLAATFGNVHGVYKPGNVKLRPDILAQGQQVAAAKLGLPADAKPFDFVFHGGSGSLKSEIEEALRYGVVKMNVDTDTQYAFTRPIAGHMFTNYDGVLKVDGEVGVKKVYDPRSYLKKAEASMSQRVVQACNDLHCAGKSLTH
PfHsp40 rescue = rescue of yeast from PfHsp40 toxicity, primary screen, S. cerevisiae, ATP luminescence. S. cerevisiae expressing PfHsp40, growth rescue. growth rescue, % at 12.5 µM. actives 0.68% (n = 340,000); in the data active means growth rescue above about 28%, passing the limit was not always enough; inconclusive means no clear call, values can overlap the other calls;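 further: yeast W303a lacking pdr1 and pdr3 grown in galactose medium; growth measured after three days at 30 °C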
BJeLR viability = MLPCN primary cell-based screen for lethality selective to Ras in HRASV12 cells. BJeLR (HRASV12) viability, CellTiter-Glo ATP luminescence, 48 h. inhibition, % (test concentration not listed). actives 0.17% (n = 300,000). AID 1554, 2009; in the data active means inhibition above about 50%; inconclusive means no clear call, values can overlap the other calls
GDH-TPI inh = GDH-TPI coupling enzyme inhibitors, primary screen, artefact control for M. tuberculosis FBA inhibitor project, biochemical, absorbance, full deck. AID 588335, 2011. actives 1.2% (n = 360,000). inhibition, % at 4.8 µM. GDH-TPI coupled enzyme counterscreen, NADH absorbance; in the data active means inhibition above about 30%;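 further: 0% = DMSO wells and 100% = wells lacking the enzyme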
PrPC TRFRET = inhibitors of human cell surface prion protein PrPC, primary screen, cell-based, TR-FRET. Major prion protein (Homo sapiens), P04156. TR-FRET read-out. inhibition, % at 13.8 µM. actives 0.43% (n = 370,000); in the data active means inhibition above about 24%; further: 0% = median of the test wells and 100% = reference compound wells
Active calls of the source: *; ? = inconclusive; / = no result shown; + = active, no number. Only some compounds are listed: those with a hit (about 4.5% of all), similar ones and a draw of the others.

SMILES	PrP 5UTR inh	Mtb FBA inh	PfHsp40 rescue	BJeLR viability	GDH-TPI inh	PrPC TRFRET
Cc1ccc(OCC(=O)NCCCNC(=O)c2ccc(C)nc2)cc1	-3.6	1.8	-0.6	-7.1	-3.0	-2.2
CC1(C)Cc2ccccc2-c2nnc(SCC(=O)Nc3ccc4c(c3)OCO4)n21	-23.6	-1.1	0.8	5.0	-11.0	25.9*
Cc1ccc(N=Nc2c(N)nn3c(C)cc(C)nc23)cc1	-27.3	-7.1	-1.3	1.2	39.5*	-14.7
Cc1cccn2c(=O)c3cc(C(=O)NCC4CCCO4)c(=N)n(CC4CCCO4)c3nc12 (stereo not given)	-15.2	+	1.2	-14.2	6.2	-53.3
COC(=O)CC[C@H](/C=C/C(=O)OC(C)(C)C)Sc1ccc(C(C)(C)C)cc1	/	/	/	/	/	5.5
Cc1ccc(CN2CCCCC(NC(=O)c3ccccc3C)C2=O)cc1 (stereo not given)	/	/	/	/	/	0.4
COc1ccc(/C=C/C(Cc2cccc(C(C)=O)c2)c2ccc(C)cc2)cc1 (stereo not given)	/	/	/	/	/	4.6
Cc1cc(=O)oc2c3c(cc(OCC(=O)NCC(=O)N[C@H](C(=O)O)C(C)C)c12)OC(C)(C)CC3	-12.9	+	0.2	-3.4	2.0	5.4
CCOc1ccc(-n2c(O)c(C=Nc3ccc(N4CCOCC4)cc3)c(=O)[nH]c2=O)cc1	-4.8	-0.9	1.8	8.5	31.7*	3.1
O=C(Nc1ccc2ncccc2c1)c1cc(Cl)ccc1Cl	-37.6	-0.9	1.4	5.6	7.9	4.5
Cc1nn(Cc2ccccc2)c(C)c1/C=N/NC(=O)c1ccccc1O	-19.7	-0.6	0.4	4.0	36.1*	3.9
COCCNC(=S)N1CCC(C(=O)c2ccc(C)cc2)CC1	-17.6	-3.1	48.1*	-0.6	10.4	-2.8
O=C(C1CC1)C1(C(=O)N2CCOCC2)CC(c2ccccn2)=NO1 (stereo not given)	/	/	/	/	/	2.4
Cc1ccccc1CS(=O)(=O)Cc1ccc(C(=O)Nc2ccc(F)cc2F)o1	/	/	/	/	/	1.7
CCCn1c(N/N=C\C=C\c2ccccc2)nc2c1c(=O)[nH]c(=O)n2C	-27.9	-4.2	3.4	11.8	31.1*	-8.8
O=C(c1ccc(F)cc1F)N1CCCc2ccccc21	0.5	1.1	-1.8	9.3	8.6	2.5
COc1ccc(C2=Nn3c(nnc3-c3ccco3)SC2)cc1OC	19.8	-0.9	0.0	1.8	37.4*	-18.5
CN1/C(=C\C(=O)COC(=O)Cn2nnc(-c3ccccc3)n2)C(C)(C)c2ccccc21	-5.7	1.2	-0.1	10.4	33.6*	9.6
CC(O)c1nc2ccccc2n1C1CCCCC1 (stereo not given)	-19.3	0.5	74.2*	0.7	11.1	-1.1
CCOC(=O)C1C(=O)C=C(c2ccc(NS(C)(=O)=O)cc2)CC1c1ccco1 (stereo not given)	-39.1	10.3	0.4	1.2	32.7*	-4.9
CC(C)(C)c1ccc(OCc2ccc(C(=O)Nc3cccnc3)o2)cc1	-73.2	0.2	36.8*	5.4	-2.7	13.5
CCN(CC)C(=O)CSc1n[nH]c(=O)n1CCc1ccccc1	-2.1	148.2*	-0.2	5.5	-3.0	6.1
COc1ccc2c(c1)CN1CN(Cc3ccc(F)cc3)S(=O)(=O)CC21 (stereo not given)	/	/	/	/	/	1.6
COc1ccc(/C=N\NC(=O)c2cc3c(ccc4ccccc43)o2)cc1O	5.2	8.7	2.6	/	39.2*	-3.0
CCOC(=O)C1CCCN(CC(=O)/C=C2/N(C)c3ccccc3C2(C)C)C1 (stereo not given)	1.0	6.0	1.8	3.9	30.7*	-4.5
SMILES	PrP 5UTR inh	Mtb FBA inh	PfHsp40 rescue	BJeLR viability	GDH-TPI inh	PrPC TRFRET
O=C([O-])c1cc(-c2ccccc2)cc(-c2ccccc2)[n+]1Cc1ccccc1	/	/	/	8.8	/	8.9
CCOC(=O)NNc1ccccc1	-3.7	-5.6	62.0*	-12.8	-9.3	16.9
O=C1/C(=C\c2ccc(O)cc2)SC(=S)N1/N=C/c1ccc(O)cc1	-27.7	-27.0	0.7	11.8	38.3*	7.5
Cc1ccn(CC(=O)N/N=C/c2cc([N+](=O)[O-])ccc2O)n1	-8.8	-10.9	-2.1	3.8	49.4*	-11.5
Cc1cccc(COC[C@H](Cc2ccccc2)N2CCN(C(=O)c3cc(Cl)cc(Cl)c3)CCC2=O)c1	/	/	/	/	/	3.4
CCOC(=O)c1sc(C)c2c(=O)n(CC)nnc12	5.3	4.1	0.8	-8.4	32.3*	-46.5
O=S(=O)(c1ccc(Cl)cc1)c1snnc1-c1ccccc1	-58.4	-0.6	3.1	96.1*	11.2	6.8
O=C(COc1ccc(-c2nnco2)cc1)NC1CCS(=O)(=O)C1 (stereo not given)	-11.0	-1.7	31.3*	/	0.7	5.8
CCN1C(=O)[C@@H]2Cc3c([nH]c4ccccc34)C(c3cc(OC)c(OC)c(OC)c3)N2C1=S (stereo not given in full)	-9.7	0.7	-0.4	-0.6	6.4	-6.4
COc1cc(NC(=O)c2cc(C)on2)c(OC)cc1Cl	/	/	/	/	/	-4.8
COc1ccc(CN2CC(=O)N(c3ccc(Cl)cc3)C2=S)cc1OC	-12.6	4.5	0.2	7.6	-7.8	8.9
CCCC(=O)OC12CCCN(C1)/C(=C/c1ccccc1)C2 (stereo not given)	/	/	/	/	/	-5.7
COc1ccc(CC2S/C(=N/N=C/c3ccc(O)cc3)NC2=O)cc1 (stereo not given)	-25.8	-0.9	-1.9	-9.1	15.7	-0.6
Cc1c(C(=O)C(=O)N2CCC3(CC2)OCCO3)c2ccccc2n1C	2.1	2.0	1.6	6.5	46.3*	2.9
COc1ccccc1OCCNC(=O)c1ccc(Br)cc1	/	-0.1	167.6*	6.9	-2.6	-9.0
CCOC(=O)[C@]12CCCC=C1N(Cc1ccc(OC)cc1)C(=O)[C@@H]2CC(=O)NCCC(C)C	/	/	/	/	/	0.9
O=C(CCNc1n[nH]c(=O)[nH]c1=O)N/N=C/c1ccccc1Br	-18.4	1.5	-0.4	/	-4.1	-1.4
N#Cc1c(NC(=O)/C=C/c2ccco2)sc2c1CCCC2	2.3	-1.1	0.3	56.3*	15.2	3.6
O=c1[nH]cccc1-c1nc2ccccc2n1Cc1cccc(Cl)c1	-18.9	135.2*	-1.4	1.5	2.9	2.7
O=[N+]([O-])c1ccc(Cl)cc1Sc1nc2ccccc2o1	-36.9	-4.0	164.5*	-4.6	4.0	-9.1
Cc1c(C)c2ccc(OC(C)C(=O)NC3CC(C)(C)NC(C)(C)C3)cc2oc1=O (stereo not given)	-2.3	123.4*	-0.2	2.4	12.1	-0.1
O=C(OCc1cn(Cc2ccccc2)nn1)N1CCCC1	/	/	/	/	/	4.6
COc1cccc2c1C(=O)c1c(O)c3c(c(O)c1C2=O)C[C@@](O)(C(=O)CO)C[C@@H]3OC1CC(N)C(O)C(C)O1 (stereo not given in full)	41.1	-2.0	2.6	/	2.6	-29.5
Cc1cc(OC(C)C(=O)NC2CCN(Cc3ccccc3)CC2)c2c(C)cc(=O)oc2c1 (stereo not given)	2.4	9.6	0.4	-12.9	1.2	/
Cc1cc(C)cc(Cn2c3ccc(NC(=O)NCCc4cccs4)cc3c(=O)n2C)c1	/	171.1*	/	/	4.0	15.1
